# Measured values taken from PubChem BioAssay (NCATS).
# Inconclusive results are not listed. A number with no mark means an inactive call. Calls of active or inactive are those of the source. Calls come from the whole dose curve; as a rule, active = well fitted curve in the direction sought with a large enough effect; inconclusive = small, poorly fitted or top-dose-only effect, or another doubt; inactive = no such curve, though single readings can be large; an effect the other way counts as inactive or inconclusive.
# Tests used:
# [1] = Quantitative High-Throughput drug screen in 47 multiple myeloma cell lines against the NCATS MIPE library collection: KMS26_JCRB cell viability assay (AID 1918975); note: nearly all actives have a fitted effect of over 45% in size
# Summary of the method: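 Viability readout: CellTiter-Glo luminescence following 5 min room-temperature incubation with reagent. Prior exposure: 48 h, 37C, humidified 5% CO2, 500 cells per well.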
# [2] = Quantitative High-Throughput drug screen in 47 multiple myeloma cell lines against the NCATS MIPE library collection: MMM1_PLB cell viability assay (AID 1918976); note: nearly all actives have a fitted effect of over 35% in size
# Summary of the method: (§1)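 qHTS format: cells plated (500/well), pin-dosed with MIPE 4.0 compounds, kept 48 h at 37 °C. Readout was CellTiter-Glo luminescence, median RLU.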
# [3] = Quantitative High-Throughput drug screen in 47 multiple myeloma cell lines against the NCATS MIPE library collection: MOLP8_DSMZ cell viability assay (AID 1918977); note: nearly all actives have a fitted effect of over 45% in size
# Summary of the method: as §1
# [4] = Quantitative High-Throughput drug screen in 47 multiple myeloma cell lines against the NCATS MIPE library collection: NCIH929_DSMZ cell viability assay (AID 1918978); note: nearly all actives have a fitted effect of over 35% in size
# Summary of the method: as §1
# [5] = Quantitative High-Throughput drug screen in 47 multiple myeloma cell lines against the NCATS MIPE library collection: OCIMY1_PLB cell viability assay (AID 1918979); note: nearly all actives have a fitted effect of over 35% in size;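 for viability: 100% = DMSO-only wells and 0% = cell-free media-only wells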
# Summary of the method: as §1
# [6] = Quantitative High-Throughput drug screen in 47 multiple myeloma cell lines against the NCATS MIPE library collection: MM1S_ATCC cell viability assay (AID 1918980); note: nearly all actives have a fitted effect of over 45% in size
# Summary of the method: as §1
# [7] = Quantitative High-Throughput drug screen in 47 multiple myeloma cell lines against the NCATS MIPE library collection: MM1R_ATCC cell viability assay (AID 1918981); note: nearly all actives have a fitted effect of over 35% in size
# Summary of the method: as §1
# [8] = Quantitative High-Throughput drug screen in 47 multiple myeloma cell lines against the NCATS MIPE library collection: LP1_DSMZ cell viability assay (AID 1918982); note: nearly all actives have a fitted effect of over 35% in size
# Summary of the method: as §1
# [9] = Quantitative High-Throughput drug screen in 47 multiple myeloma cell lines against the NCATS MIPE library collection: KMS28PE_JCRB cell viability assay (AID 1918983); note: nearly all actives have a fitted effect of over 35% in size
# Summary of the method: as §1
# [10] = Quantitative High-Throughput drug screen in 47 multiple myeloma cell lines against the NCATS MIPE library collection: L363_DSMZ cell viability assay (AID 1918984); note: nearly all actives have a fitted effect of over 40% in size
# Summary of the method: as §1
# [11] = Quantitative High-Throughput drug screen in 47 multiple myeloma cell lines against the NCATS MIPE library collection: KMS34_JCRB cell viability assay (AID 1918985); note: nearly all actives have a fitted effect of over 40% in size
# Summary of the method: as §1
# [12] = Quantitative High-Throughput drug screen in 47 multiple myeloma cell lines against the NCATS MIPE library collection: OCIMY7_PLB cell viability assay (AID 1918987); note: nearly all actives have a fitted effect of over 65% in size
# Summary of the method: as §1
# [13] = Quantitative High-Throughput drug screen in 47 multiple myeloma cell lines against the NCATS MIPE library collection: OCIMY5_PLB cell viability assay (AID 1918988); note: nearly all actives have a fitted effect of over 65% in size
# Summary of the method: as §1
# [14] = Quantitative High-Throughput drug screen in 47 multiple myeloma cell lines against the NCATS MIPE library collection: OPM1_PLB cell viability assay (AID 1918989); note: nearly all actives have a fitted effect of over 40% in size
# Summary of the method: as §1
# [15] = Quantitative High-Throughput drug screen in 47 multiple myeloma cell lines against the NCATS MIPE library collection: SKMM1_PLB cell viability assay (AID 1919863); settings: SKMM1 myeloma viability, CellTiter-Glo ATP, 48 h; viability: active compounds read low; note: nearly all actives have a fitted effect of over 35% in size
# Summary of the method: as §1
# [16] = Quantitative High-Throughput drug screen in 47 multiple myeloma cell lines against the NCATS MIPE library collection: U266_ATCC cell viability assay (AID 1919864); note: nearly all actives have a fitted effect of over 35% in size
# Summary of the method: as §1
# [17] = Quantitative High-Throughput drug screen in 47 multiple myeloma cell lines against the NCATS MIPE library collection: XG6_PLB cell viability assay (AID 1919865); note: nearly all actives have a fitted effect of over 40% in size
# Summary of the method: as §1
# [18] = Quantitative High-Throughput drug screen in 47 multiple myeloma cell lines against the NCATS MIPE library collection: XG1_PLB cell viability assay (AID 1919866); note: nearly all actives have a fitted effect of over 35% in size
# Summary of the method: as §1
# [19] = Quantitative High-Throughput drug screen in 47 multiple myeloma cell lines against the NCATS MIPE library collection: VP6_DJ cell viability assay (AID 1919867); note: nearly all actives have a fitted effect of over 40% in size
# Summary of the method: as §1
# [20] = Quantitative High-Throughput drug screen in 47 multiple myeloma cell lines against the NCATS MIPE library collection: KMS21BM_JCRB cell viability assay (AID 1918974); settings: ATP luminescence, 48 h; viability: at 45.8 µM (top of the series) unless noted
# Summary of the method: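 Relative luminescence from CellTiter-Glo served as the viability signal, referenced to DMSO-treated (100%) and cell-free medium (0%) controls. Treatment lasted 48 hours at 37C with 500 cells per well.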
# Potency is the fitted concentration of half-maximal effect.
structure (smiles),measurement,setting,value
O=c1[nH]nc(Sc2ncc([N+](=O)[O-])s2)n1-c1ccc2c(c1)OCCO2,Potency,[1],1.48 µM (active)
same,Potency,[2],2.96 µM (active)
same,Potency,[3],1.48 µM (active)
same,Potency,[4],0.833 µM (active)
same,Potency,[5],3.72 µM (active)
same,Potency,[6],2.35 µM (active)
same,Potency,[7],1.32 µM (active)
same,Potency,[8],6.62 µM (active)
same,Potency,[9],3.32 µM (active)
same,Potency,[10],3.72 µM (active)
same,Potency,[11],2.09 µM (active)
same,Potency,[12],0.935 µM (active)
same,Potency,[13],2.96 µM (active)
same,Potency,[14],2.09 µM (active)
same,Potency,[15],4.18 µM (active)
same,Potency,[16],2.64 µM (active)
same,Potency,[17],2.09 µM (active)
same,Potency,[18],2.09 µM (active)
same,Potency,[19],2.35 µM (active)
CCCCCN(CCC12CC3CC(CC(C3)C1)C2)C(=O)NCCCc1ccncc1,Potency,[1],20.9 µM (active)
same,Potency,[2],20.9 µM (active)
same,Potency,[3],20.9 µM (active)
same,Potency,[4],18.7 µM (active)
same,Potency,[5],inactive
same,Potency,[6],18.7 µM (active)
same,Potency,[7],23.5 µM (active)
same,Potency,[9],20.9 µM (active)
same,Potency,[12],16.6 µM (active)
same,Potency,[13],14.8 µM (active)
same,Potency,[15],23.5 µM (active)
same,Potency,[16],14.8 µM (active)
CCC[C@H](NC(=O)C(C#N)=Cc1cccc(Br)n1)c1ccccc1,Potency,[1],1.48 µM (active)
same,Potency,[2],2.96 µM (active)
same,Potency,[3],1.48 µM (active)
same,Potency,[4],1.05 µM (active)
same,Potency,[5],6.62 µM (active)
same,Potency,[6],7.43 µM (active)
same,Potency,[7],1.66 µM (active)
same,Potency,[8],5.26 µM (active)
same,Potency,[9],2.96 µM (active)
same,Potency,[10],7.43 µM (active)
same,Potency,[11],4.69 µM (active)
same,Potency,[12],0.526 µM (active)
same,Potency,[13],2.09 µM (active)
same,Potency,[14],0.935 µM (active)
same,Potency,[15],2.96 µM (active)
same,Potency,[17],2.35 µM (active)
same,Potency,[18],1.66 µM (active)
same,Potency,[19],2.09 µM (active)
Cc1c(C)n(Cc2ccc(-c3ccccc3C(=O)O)cc2)c2ccc(C(=O)N[C@@H](C)c3ccc([N+](=O)[O-])cc3)cc12,Potency,[20],0.148 µM (active)
same,Potency,[6],5.26 µM (active)
same,Potency,[8],inactive
same,Potency,[9],inactive
same,Potency,[10],0.0935 µM (active)
same,viability,[15],123%
Cc1cc(Nc2cc(N3CCN(C)CC3)nc(C=Cc3ccccc3)n2)n[nH]1,Potency,[1],21.5 µM (active)
same,Potency,[2],30.3 µM (active)
same,Potency,[3],9.59 µM (active)
same,Potency,[4],6.79 µM (active)
same,Potency,[5],5.4 µM (active)
same,Potency,[6],17.1 µM (active)
same,Potency,[7],13.6 µM (active)
same,Potency,[8],34 µM (active)
same,Potency,[9],13.6 µM (active)
same,Potency,[11],5.4 µM (active)
same,Potency,[12],0.605 µM (active)
same,Potency,[13],4.81 µM (active)
same,Potency,[14],3.82 µM (active)
same,Potency,[15],42.9 µM (active)
same,Potency,[16],38.2 µM (active)
same,Potency,[17],9.59 µM (active)
same,Potency,[19],15.2 µM (active)
Nc1ccn([C@@H]2CS[C@H](CO)O2)c(=O)n1,viability,[20],155% [at 92.2 µM] (active)
same,Potency,[4],38.2 µM (active)
same,Potency,[7],inactive
same,Potency,[9],inactive
same,Potency,[10],inactive
same,Potency,[13],inactive
same,Potency,[14],inactive
same,viability,[15],127%
CC1=C(CO)C(=O)O[C@@H]([C@@H](C)[C@H]2CC[C@H]3[C@@H]4C[C@H]5O[C@]56[C@@H](O)C=CC(=O)[C@]6(C)[C@@H]4CC[C@]23C)C1,Potency,[1],0.235 µM (active)
same,Potency,[2],0.833 µM (active)
same,Potency,[3],0.132 µM (active)
same,Potency,[4],0.166 µM (active)
same,Potency,[5],0.118 µM (active)
same,Potency,[6],0.148 µM (active)
same,Potency,[7],0.132 µM (active)
same,Potency,[8],0.187 µM (active)
same,Potency,[9],0.264 µM (active)
same,Potency,[11],0.118 µM (active)
same,Potency,[12],0.105 µM (active)
same,Potency,[13],0.132 µM (active)
same,Potency,[14],0.132 µM (active)
same,Potency,[15],0.296 µM (active)
same,Potency,[16],0.264 µM (active)
same,Potency,[17],0.469 µM (active)
same,Potency,[18],0.209 µM (active)
same,Potency,[19],0.166 µM (active)
CN(c1ncccc1CNc1nc(Nc2ccc3c(c2)CC(=O)N3)ncc1C(F)(F)F)S(C)(=O)=O,Potency,[1],7.43 µM (active)
same,Potency,[2],7.43 µM (active)
same,Potency,[3],4.18 µM (active)
same,Potency,[4],2.96 µM (active)
same,Potency,[5],13.2 µM (active)
same,Potency,[6],6.62 µM (active)
same,Potency,[7],6.62 µM (active)
same,Potency,[8],8.33 µM (active)
same,Potency,[9],9.35 µM (active)
same,Potency,[10],2.64 µM (active)
same,Potency,[13],5.26 µM (active)
same,Potency,[14],4.69 µM (active)
same,Potency,[15],14.8 µM (active)
same,Potency,[16],9.35 µM (active)
same,Potency,[17],3.72 µM (active)
same,Potency,[18],3.32 µM (active)
same,Potency,[19],2.64 µM (active)
O=C(Nc1cn[nH]c1-c1nc2ccc(CN3CCOCC3)cc2[nH]1)NC1CC1,Potency,[1],4.69 µM (active)
same,Potency,[2],5.9 µM (active)
same,Potency,[3],2.64 µM (active)
same,Potency,[4],1.18 µM (active)
same,Potency,[5],10.5 µM (active)
same,Potency,[6],1.87 µM (active)
same,Potency,[7],2.96 µM (active)
same,Potency,[8],4.69 µM (active)
same,Potency,[9],7.43 µM (active)
same,Potency,[10],2.64 µM (active)
same,Potency,[11],0.418 µM (active)
same,Potency,[12],0.332 µM (active)
same,Potency,[13],4.18 µM (active)
same,Potency,[14],1.66 µM (active)
same,Potency,[15],10.5 µM (active)
same,Potency,[16],2.35 µM (active)
same,Potency,[17],0.743 µM (active)
same,Potency,[18],0.148 µM (active)
same,Potency,[19],2.96 µM (active)
Cc1cnc(Nc2ccc(F)cc2Cl)nc1-c1c[nH]c(C(=O)N[C@H](CO)c2cccc(Cl)c2)c1,Potency,[1],20.9 µM (active)
same,Potency,[2],16.6 µM (active)
same,Potency,[3],23.5 µM (active)
same,Potency,[4],16.6 µM (active)
same,Potency,[5],26.4 µM (active)
same,Potency,[6],16.6 µM (active)
same,Potency,[7],16.6 µM (active)
same,Potency,[8],18.7 µM (active)
same,Potency,[10],1.32 µM (active)
same,Potency,[11],23.5 µM (active)
same,Potency,[12],4.69 µM (active)
same,Potency,[13],18.7 µM (active)
same,Potency,[14],20.9 µM (active)
same,Potency,[15],20.9 µM (active)
same,Potency,[16],20.9 µM (active)
same,Potency,[17],3.72 µM (active)
same,Potency,[19],5.26 µM (active)
